Compound activity from PubChem BioAssay.
Hits are enriched below; roughly 5.3% of the tested compounds scored in any of these assays.
FMDV inh = blocks foot and mouth disease virus. 410,000 tested, 1.2% active. Potency, µM (titrated, usually from 57.9 µM), without a hit: top-dose activity change, negative = inhibition, actives largely listed as inhibitors. AID 1159524. FMDV antiviral cell-based qHTS; calls by dose curve; tested in HEK293T cells; also: read-out not given here; nearly all actives have a fitted effect of over 45% in size
LASV entry inh = Lassa virus entry inhibition | Lassa virus pseudotype entry inhibition, cell reporter | Potency, µM (doses to about 37.9 µM), for inactives: at the highest dose activity change, negative = inhibition, hits mostly inhibitors | 300,000 tested, 1.2% active | AID 540256; calls by dose curve; tested in HEK293 cells; also: nearly all actives have a fitted effect of over 50% in size
HCV inhibitor = inhibitors of hepatitis C virus infection | Huh7.5.1 HCVcc-Cre infection, luciferase reporter, 44 h | Potency, µM (titrated, usually from 41.8 µM), for inactives: top-dose activity change, negative = inhibition, hits mostly inhibitors | 340,000 tested, 3.4% active | AID 651820; active = well fitted inhibition curve with a large enough effect; inconclusive = small, poorly fitted or top-dose-only effect, or another doubt; inactive = no such curve, though single readings can be large or run the other way
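Infectious HCVcc-Cre (~0.5 moi) was added to cells just after compound, with cells seeded 4 h earlier at 1,000 per well. Luciferase activity after 44 h culture reported infection; substrate was incubated 15 min at room temperature before reading.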
MARV entry inh = inhibitors of Marburg virus binding or cell entry. AID 540276. 300,000 tested, 1.8% active. Marburg virus pseudotyped entry inhibition, cell reporter. Potency, µM (highest dose often 37.8 µM), inactives show top-dose activity change, negative = inhibition, most hits filed as inhibitors; calls by dose curve; tested in HEK293 cells
Vaccinia Venus = inhibitors of vaccinia virus (Venus reporter); AID 720580; 330,000 tested, 0.46% active; Vaccinia virus Venus reporter expression, fluorescence; Potency, µM (highest dose often 36.5 µM), inactives show at the top dose activity change, negative = inhibition, hits mostly inhibitors; calls by dose curve; tested in A549 cells; also: nearly all actives have a fitted effect of over 30% in size
Vaccinia mCherry = vaccinia inhibition (mCherry reporter); Vaccinia virus mCherry reporter infection, fluorescence; Potency, µM (highest dose often 36.5 µM), for the others: at the top dose activity change, negative = inhibition, hits mostly inhibitors; 310,000 tested, 0.63% active; calls by dose curve; tested in A549 cells; also: nearly all actives have a fitted effect of over 35% in size
* marks the source's active call; other numbers are inactive results; i = inactive; u = inconclusive; x = not tested or not shown; [ ] = dose if it differs, or a comment. % is scaled to controls: 0 for no effect and ±100 for the full control effect; potency is read from the fitted curve at half-maximal effect.

SMILES	FMDV inh	LASV entry inh	HCV inhibitor	MARV entry inh	Vaccinia Venus	Vaccinia mCherry
CC(C)Oc1cccc(C(=O)C2CCCN(C(=O)c3cc(C4CC4)[nH]n3)C2)c1 (stereo not given)	-17.3%	x	-28.2%	x	x	x
CSc1ccccc1NC(=O)c1cccc(S(=O)(=O)N2CCN(C)CC2)c1	-16.9%	-2.4%	20.7%	-5.2%	-13.1%	i
COC(=O)c1cc(Cl)cc2c(C)c(C3(O)CCCCC3)[nH]c12	u	x	8.91µM*	x	-19.5%	-27.8%
CC(C)n1c(SCC(=O)c2ccc3c(c2)OCCO3)nc2c1c(=O)n(C)c(=O)n2C	x	u	12.6µM*	-8.0%	5.9%	-7.0%
O=C(O)Cc1coc2ccc3ccccc3c12	-6.3%	0.0%[46.1 µM]	14.3%	7.5%[46.1 µM]	-11.5%	i
Cc1cccc(Cn2c(CN3CCN(Cc4ccccc4)CC3)nc3c2c(=O)[nH]c(=O)n3C)c1	-19.4%	x	10µM*	x	-9.3%	-9.3%
COc1ccc(OC(=O)c2cn(-c3cccc(OC)c3)c(=O)c3ccccc23)cc1	-30.4%	u	x	x	-6.4%	-14.7%
Cn1nnnc1Sc1ccc([N+](=O)[O-])cc1Cl	-23.1%	-6.5%	-3.2%	u	u	10µM*
COC(=O)CSc1nnc(CNc2nc(-c3ccccc3)cs2)n1C	-18.3%	2.0%	-0.6%	u	-6.2%	-8.8%
CCc1ccc(CN(C)C(=O)c2cc(COc3c(F)cccc3F)on2)cc1	46.0%	-22.8%	2.8%	-12.8%[46.1 µM]	9.6%	-2.8%
Cn1nnnc1Sc1ncnc2scc(-c3ccccc3Cl)c12	-10.3%	x	x	x	x	x
Cc1oc(-c2ccccc2NC(=O)c2ccsc2)nc1CN(C)CC1CC=CCC1 (stereo not given)	-12.8%	x	x	x	7.7%	-7.8%
Brc1ccc(-c2csc3ncnc(-n4nnc5ccccc54)c23)cc1	u	u	u	12.6µM*	-23.1%	-11.5%
O=C(CN(C(=O)CCC(=O)Nc1ccccn1)c1cccc(F)c1)NCc1ccco1	12.0%	-3.6%[46.1 µM]	-15.9%	-9.7%[46.1 µM]	-5.9%	i
Cc1cccc(NC(=O)C2CCCCN2S(=O)(=O)c2ccccc2)c1C (stereo not given)	-17.9%	x	-1.0%	x	x	x
O=C(O)CC(SCC(=O)Nc1ccc(Cl)c(S(=O)(=O)N2CCOCC2)c1)C(=O)O (stereo not given)	2.0%	x	7.1%	x	-12.1%[7.34 µM]	i[7.34 µM]
COc1ccc(/C=N/NC(=O)c2ccc(N)cc2)cc1Cn1cc([N+](=O)[O-])cn1	-17.5%	u	u	7.94µM*	17.4%	u
CC(C(=O)c1ccc(-c2ccccc2)cc1)[n+]1ccccc1 (stereo not given)	-21.2%	u	u	10µM*	-27.3%	-27.5%
CC(C)CCNC(=O)c1cn(C)c2ccc(S(=O)(=O)N3CCOCC3)cc2c1=O	-3.3%	18.1%[46.1 µM]	x	25.7%[46.1 µM]	-25.5%	i
COc1ccc(-n2ccn(Cc3ccc(C)cc3)c(=O)c2=O)cc1OC	-2.0%	6.1%[46.1 µM]	x	x	4.6%	-0.9%
Cn1nnnc1Sc1ncnc2scc(-c3cccc4c3sc3ccccc34)c12	28.2µM*	x	x	x	x	x
Cc1cccc(NC(=O)Cc2coc3ccc4ccccc4c23)n1	-4.7%	u	u	6.51µM*	3.5%	i
Cc1c(Cl)c([N+](=O)[O-])nn1Cc1ccc(C(=O)N/N=C\c2cccc(Br)c2)o1	-15.7%	-27.3%	u	u	28.2µM*	x
CCN(Cc1ccccc1)C(=O)c1cccc(OC2CCN(C(=O)C3CC3)CC2)c1	-26.6%	x	u	x	x	x
CCOc1ccccc1NC(=O)CSc1nc(-c2cccs2)cc(C(F)(F)F)n1	-11.8%	0.0%[46.1 µM]	x	1.0%[46.1 µM]	-19.2%	-21.9%
SMILES	FMDV inh	LASV entry inh	HCV inhibitor	MARV entry inh	Vaccinia Venus	Vaccinia mCherry
COc1cccc(N2CCN(C(=O)c3cnn(-c4ccc(C)cc4C)c3C3CCN(C(=O)OC(C)(C)C)CC3)CC2)c1	u	1.12µM*	x	x	-18.3%	-27.5%
COc1cccc2sc(N3CCN(C(=O)CCS(=O)(=O)c4ccc(F)cc4)CC3)nc12	20µM*	u	x	x	-27.4%	-24.8%
CCc1cccc(NC(=O)CCS(=O)(=O)c2cc3c4c(c2)CCN4C(=O)CC3)c1	18.0%	9.9%[46.1 µM]	x	x	-4.9%	-11.9%
Cn1cnc(S(=O)(=O)N2CCN(c3cccc(Cl)c3)CC2)c1	-1.4%	-25.1%[46.1 µM]	19.3%	0.6%[46.1 µM]	-22.0%	-21.4%
Cc1ccc(N(C)S(=O)(=O)c2ccc(-c3cnc(C4CC4)o3)cc2)cc1	-8.7%	1.41µM*	8.8%	x	-21.5%	u
N#Cc1c(-c2ccc3c(c2)OCO3)csc1N	19.9%	14.0%	8.91µM*	5.8%	-28.5%	u
COc1ccc(N(CC(=O)N2CCN(c3ccc(Cl)cc3)CC2)S(=O)(=O)c2c(C)noc2C)cc1	u	x	11.2µM*	x	x	x
C[C@H](CO)N1C[C@H](C)[C@H](CN(C)C(=O)Cc2ccncc2)Oc2ncc(Br)cc2C1=O	0.4%	x	x	x	8.91µM*	u
COc1ccc(NC(=O)CC2CCCC2)cc1S(=O)(=O)N1CCCCC1	-21.5%	10µM*	-26.6%	-0.5%	-24.6%	-6.0%
COC(=O)C1=C(C)NC(=O)NC1c1ccc(-c2ccc(Cl)cc2)o1 (stereo not given)	-27.5%	x	8.91µM*	x	-15.6%	-4.6%
CCOC(=O)C1=C(CN2CCCCC2)NC(=O)NC1c1cc(C)ccc1C (stereo not given)	u	-24.7%[46.1 µM]	x	9.2µM*	-8.5%	-11.6%
CCN(c1ccccc1)S(=O)(=O)c1cc(NC(=O)Nc2ccccc2C#N)ccc1Cl	u	-1.7%	u	15.8%	-29.4%	u
CN(C)S(=O)(=O)c1cccc(C(=O)Nc2ccc(Cl)cn2)c1	x	-17.5%	-29.2%	u	-11.3%	u
CC(NC(=O)C1CCOCC1)c1nnc2n1CCN(Cc1cc3c(cc1Cl)OCO3)CC2 (stereo not given)	-11.9%	x	x	x	-20.7%	0.0%
COC(=O)[C@@H]1CCCN1Cc1ccc2c(c1)CN(Cc1ccc(OC)c(C)c1)CCO2	2.1%	x	x	x	8.8%	-7.3%
O=S(=O)(c1ccc(Cl)c(NC(=S)N/N=C/c2ccc(O)cc2)c1)N1CCOCC1	u	11.6µM*	u	u	u	u
Fc1ccc(Nc2nc(N3CCOCC3)nc(N3CCOCC3)n2)cc1	-19.2%	u	-28.6%	7.08µM*	-20.4%	-15.9%
O=C(NCCCc1ccccc1)c1cccc(NC(=O)C2CCCCC2)c1	-15.0%	u	4.47µM*	x	-25.8%	i
CSc1nc(C(=O)N2CCc3c(cnc(C)c3CNC(=O)c3ccc4c(c3)OCO4)C2)cs1	-0.4%	x	x	x	-3.3%	-15.2%
COc1ccccc1-c1cn(S(=O)(=O)c2ccc(F)cc2)nc1N	u	-25.5%	10µM*	u	u	x
Cc1[nH]n(-c2ncc(-c3ccccc3)s2)c(=O)c1C(c1ccc(Cl)cc1)C(C#N)C#N (stereo not given)	20µM*	7.3%	0.5%	14.0%	-13.5%	-18.9%
CC1(C)C(OC(=O)CCC(=O)O)CC[C@]2(C)C1CC[C@@]1(C)C2C(=O)C=C2[C@@H]3C[C@@](C)(C(=O)O)CC[C@]3(C)CCC21C (stereo not given in full)	-8.2%	x	x	x	-10.8%	-14.3%
O=C(CN1CCN(c2cccc(C(F)(F)F)c2)CC1)Nc1ccc2c(c1)OCCCO2	-19.4%	x	x	x	-21.2%	-12.9%
